Records with an inconclusive call do not appear. The source made the active and inactive calls. The call rests on the fitted dose curve; in most records, active means well fitted curve in the direction sought with a large enough effect in the repeat runs; inconclusive means weak or mixed curves; inactive means no such curve, though single readings can be large; an effect the other way counts as inactive or inconclusive.

Assay [1] addresses Cytochrome P450 2C19 (Homo sapiens) (UniProt P33261). The assay can be described thus: Cytochrome P450 Family 2 Subfamily C Member 19 (CYP2C19) small molecule antagonists: luciferase reporter qHTS assay (AID 1671197). Further: nearly all actives have a fitted effect of over 65% in size. The settings on record: P450-Glo CYP2C19 enzyme, luciferin luminescence, 1 h; series mostly up to 115 µM. A digest of the protocol:
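CYP2C19 P450-Glo, 1536-well qHTS. Cpd + enzyme/proluciferin substrate 10 min RT; + NADPH regen, 37C 1 h; stop with luciferin detection reagent, 20 min RT, luminescence (RLU). Pos ctrl ketoconazole.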
In general terms: A reporter such as luciferase makes a cellular process visible.

For assay [2], the target named is Cytochrome P450 2C9 (Homo sapiens) (UniProt P11712). The assay can be described thus: Cytochrome P450 Family 2 Subfamily C Member 9 (CYP2C9) small molecule antagonists: luciferase reporter qHTS assay (AID 1671198). Further: nearly all actives have a fitted effect of over 50% in size. As to conditions: P450-Glo CYP2C9 enzyme assay, luciferin luminescence; series mostly up to 53 µM. The essentials:
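CYP2C9 activity was measured with a P450-Glo proluciferin substrate. Enzyme–substrate mix was held with compound for 10 min at room temperature, then NADPH regeneration solution was added for 1 h at 37C. Luciferin product was read as luminescence.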

The target in assay [3] is Cytochrome P450 3A4 (Homo sapiens) (UniProt P08684). The assay can be described thus: Cytochrome P450 Family 3 Subfamily A Member 4 (CYP3A4) small molecule antagonists: luciferase reporter qHTS assay (AID 1671201). Further: nearly all actives have a fitted effect of over 50% in size. The settings on record: P450-Glo CYP3A4 enzyme, luciferin luminescence, 1 h; series mostly up to 115 µM. The essentials:
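P450-Glo CYP3A4 luminescent assay: compounds preincubated 10 min at room temperature with enzyme and proluciferin substrate, NADPH regeneration added, 1 h room-temperature reaction, stopped with luciferin detection reagent; luminescence read after 20 min. Ketoconazole positive control.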

Assay [4] addresses Cytochrome P450 1A2 (Homo sapiens) (UniProt P05177). Description: Cytochrome P450 Family 1 Subfamily A Member 2 (CYP1A2) small molecule antagonists: luciferase reporter qHTS assay (AID 1671199). Further: nearly all actives have a fitted effect of over 50% in size. The settings on record: P450-Glo CYP1A2 enzyme, luciferin luminescence, 1 h; series mostly up to 53 µM. A digest of the protocol: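 Quantitative high-throughput format using the P450-Glo CYP1A2 system. Reaction initiated by NADPH regeneration solution, 1 h at room temperature, then stopped with detection reagent; luminescence measured 20 min later.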

The target of assay [5] is Voltage-gated inwardly rectifying potassium channel KCNH2 (Homo sapiens) (UniProt Q12809). The assay can be described thus: Human Ether-a-go-go-Related Gene (hERG) channel small molecule antagonists: fluorescence cell-based qHTS assay (AID 1671200). Further: nearly all actives have a fitted effect of over 50% in size. As to conditions: hERG-U2OS cells, FluxOR thallium flux fluorescence; series mostly up to 76.8 µM. The essentials:
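hERG-U2OS cells plated overnight at 37 C, loaded with FluxOR II dye 1 h at RT in dark; after 10 min, thallium stimulus added. Fluorescence (480/540 nm) read kinetically for 2 min at 1 s intervals.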
Background: The hERG channel carries a current that helps repolarise heart muscle cells.
Potency means the concentration at half of the fitted maximal effect.

Sequence of Voltage-gated inwardly rectifying potassium channel KCNH2 (Homo sapiens) (Q12809 whole entry, looked up): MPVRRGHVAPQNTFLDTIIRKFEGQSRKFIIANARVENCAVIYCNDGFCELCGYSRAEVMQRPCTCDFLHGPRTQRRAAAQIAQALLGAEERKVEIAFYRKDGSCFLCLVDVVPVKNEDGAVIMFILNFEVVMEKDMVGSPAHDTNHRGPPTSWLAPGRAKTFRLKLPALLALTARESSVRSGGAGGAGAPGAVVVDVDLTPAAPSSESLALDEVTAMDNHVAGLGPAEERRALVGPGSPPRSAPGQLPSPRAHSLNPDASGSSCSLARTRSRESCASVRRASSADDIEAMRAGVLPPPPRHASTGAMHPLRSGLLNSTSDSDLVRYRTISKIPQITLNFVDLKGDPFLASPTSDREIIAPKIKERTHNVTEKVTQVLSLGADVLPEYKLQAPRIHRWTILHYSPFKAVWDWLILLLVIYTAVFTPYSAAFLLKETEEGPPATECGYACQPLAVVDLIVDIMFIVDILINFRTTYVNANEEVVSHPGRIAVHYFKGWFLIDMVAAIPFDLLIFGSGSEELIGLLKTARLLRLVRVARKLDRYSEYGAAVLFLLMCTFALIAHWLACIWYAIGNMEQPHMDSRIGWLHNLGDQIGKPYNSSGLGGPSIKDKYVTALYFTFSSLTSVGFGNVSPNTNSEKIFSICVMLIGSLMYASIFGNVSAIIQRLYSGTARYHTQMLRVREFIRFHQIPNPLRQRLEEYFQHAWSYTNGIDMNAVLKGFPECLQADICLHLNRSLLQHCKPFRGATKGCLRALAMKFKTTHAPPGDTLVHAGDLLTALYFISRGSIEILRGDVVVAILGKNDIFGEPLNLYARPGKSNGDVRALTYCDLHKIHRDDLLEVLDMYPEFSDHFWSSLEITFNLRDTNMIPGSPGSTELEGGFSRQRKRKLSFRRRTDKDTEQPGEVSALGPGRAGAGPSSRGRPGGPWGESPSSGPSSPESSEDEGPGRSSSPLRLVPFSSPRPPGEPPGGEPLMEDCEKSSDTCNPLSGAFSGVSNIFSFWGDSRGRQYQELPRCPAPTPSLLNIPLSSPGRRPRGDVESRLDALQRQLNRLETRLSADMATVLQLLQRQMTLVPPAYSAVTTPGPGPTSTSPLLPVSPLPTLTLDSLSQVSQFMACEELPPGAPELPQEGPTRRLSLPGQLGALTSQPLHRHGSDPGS
Sequence of Cytochrome P450 3A4 (Homo sapiens) (P08684 whole entry, looked up): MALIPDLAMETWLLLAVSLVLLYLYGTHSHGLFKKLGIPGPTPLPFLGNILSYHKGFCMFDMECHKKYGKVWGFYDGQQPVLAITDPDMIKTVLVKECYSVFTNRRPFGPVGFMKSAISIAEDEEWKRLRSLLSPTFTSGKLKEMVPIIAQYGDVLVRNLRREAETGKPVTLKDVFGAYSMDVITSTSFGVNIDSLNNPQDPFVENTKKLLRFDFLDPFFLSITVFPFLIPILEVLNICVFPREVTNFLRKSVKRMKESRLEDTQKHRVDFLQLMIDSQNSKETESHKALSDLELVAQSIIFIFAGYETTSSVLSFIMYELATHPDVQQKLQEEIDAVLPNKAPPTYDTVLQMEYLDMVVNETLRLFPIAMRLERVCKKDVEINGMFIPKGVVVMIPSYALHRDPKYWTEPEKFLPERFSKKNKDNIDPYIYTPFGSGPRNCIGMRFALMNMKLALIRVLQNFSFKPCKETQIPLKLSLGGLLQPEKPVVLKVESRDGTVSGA
Sequence of Cytochrome P450 2C9 (Homo sapiens) (P11712 whole entry, looked up): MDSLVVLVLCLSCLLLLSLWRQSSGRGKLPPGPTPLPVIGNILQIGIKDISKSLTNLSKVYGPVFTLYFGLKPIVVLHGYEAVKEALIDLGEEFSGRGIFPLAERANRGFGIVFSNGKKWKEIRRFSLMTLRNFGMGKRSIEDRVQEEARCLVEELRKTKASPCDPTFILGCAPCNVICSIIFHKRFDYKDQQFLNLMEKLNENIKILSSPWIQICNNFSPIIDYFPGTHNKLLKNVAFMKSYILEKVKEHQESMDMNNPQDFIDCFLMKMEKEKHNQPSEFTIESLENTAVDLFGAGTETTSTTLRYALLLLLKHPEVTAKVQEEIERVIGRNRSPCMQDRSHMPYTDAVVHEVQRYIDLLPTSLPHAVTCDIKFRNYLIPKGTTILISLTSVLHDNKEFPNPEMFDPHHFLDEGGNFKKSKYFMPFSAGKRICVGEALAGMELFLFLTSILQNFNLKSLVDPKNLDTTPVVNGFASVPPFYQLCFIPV
Sequence of Cytochrome P450 1A2 (Homo sapiens) (P05177 whole entry, looked up): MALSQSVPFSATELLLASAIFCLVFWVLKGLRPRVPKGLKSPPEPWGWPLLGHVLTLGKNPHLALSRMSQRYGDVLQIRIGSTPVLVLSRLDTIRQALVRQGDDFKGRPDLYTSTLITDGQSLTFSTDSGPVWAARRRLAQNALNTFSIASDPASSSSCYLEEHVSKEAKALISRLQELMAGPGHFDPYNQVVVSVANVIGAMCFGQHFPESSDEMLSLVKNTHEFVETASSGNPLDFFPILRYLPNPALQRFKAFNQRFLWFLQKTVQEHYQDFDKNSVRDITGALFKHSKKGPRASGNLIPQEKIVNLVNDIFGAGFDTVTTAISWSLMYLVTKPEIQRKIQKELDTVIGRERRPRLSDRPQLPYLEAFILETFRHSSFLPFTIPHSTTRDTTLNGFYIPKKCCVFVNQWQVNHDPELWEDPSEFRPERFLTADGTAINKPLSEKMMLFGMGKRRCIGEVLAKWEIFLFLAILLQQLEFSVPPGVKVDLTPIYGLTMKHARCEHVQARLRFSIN
Sequence of Cytochrome P450 2C19 (Homo sapiens) (P33261 whole entry, looked up): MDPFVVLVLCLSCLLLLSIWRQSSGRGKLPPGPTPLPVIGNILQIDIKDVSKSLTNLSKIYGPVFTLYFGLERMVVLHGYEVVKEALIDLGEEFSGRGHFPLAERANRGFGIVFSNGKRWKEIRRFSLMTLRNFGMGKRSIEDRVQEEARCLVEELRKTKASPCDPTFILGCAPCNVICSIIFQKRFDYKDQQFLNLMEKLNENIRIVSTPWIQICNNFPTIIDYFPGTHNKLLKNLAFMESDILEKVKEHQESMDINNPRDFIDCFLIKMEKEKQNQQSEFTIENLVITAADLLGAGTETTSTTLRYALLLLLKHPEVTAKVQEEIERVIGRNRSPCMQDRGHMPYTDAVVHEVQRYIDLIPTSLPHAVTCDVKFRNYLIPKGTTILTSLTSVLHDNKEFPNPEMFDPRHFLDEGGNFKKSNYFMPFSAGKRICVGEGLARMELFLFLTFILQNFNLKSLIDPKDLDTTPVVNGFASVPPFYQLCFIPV

`CCCCCCCCCC/C=C/C#N`: the Potency result in assay [1], in assay [2] and in assay [3] was “inactive” in each case.

`Cc1nc(N)nc(N)c1-c1ccc(Cl)c(Cl)c1`: the Potency entry in assay [1], in assay [2], in assay [4] and in assay [3] was “inactive” each time.

In the case of `O=C(O)[C@@H](O)[C@H](O)[C@H](O)[C@@H](O)C(=O)O`, the Potency entry in assay [1], in assay [2], in assay [4] and in assay [3] was “inactive” throughout.

In the case of `CCN(O)CC`, the Potency entry in assay [1], in assay [4], in assay [5] and in assay [3] was “inactive” throughout.

In the case of `CCCCCCCOC(=O)CCC`, the Potency in assay [1] is 79.6 µM (active). Also, the Potency entry in assay [2] and in assay [3] was “inactive” throughout.

Turning to `COC(=O)C(C)O` (stereo not drawn), the Potency entry in assay [1], in assay [2], in assay [5] and in assay [3] was “inactive” throughout.

On to `CCCCCCCCCCCCOCCOS(=O)(=O)O`, for which the Potency in assay [1] was 79.6 µM (active); in assay [2] it was 71 µM (active). In addition, the Potency result in assay [5] is “inactive”.

With `CC(C)CC(=O)OCc1ccccc1`, the Potency result in assay [1], in assay [4] and in assay [5] was “inactive” throughout.

Regarding `O=C1CCCCCCCCCCC(=O)OCCO1`, the Potency in assay [1] is 35.6 µM (active); in assay [4], 22.4 µM (active). Also, the Potency result in assay [5] was “inactive”.

For `CCCOCCC`, the Potency entry in assay [1], in assay [4] and in assay [5] was “inactive” throughout.

With `NCCCN1CCN(CCCN)CC1`, the Potency result in assay [1], in assay [2], in assay [5] and in assay [3] was “inactive” each time.

Turning to `C1CSCCS1`, the Potency result in assay [1], in assay [2], in assay [4] and in assay [3] was “inactive” throughout.

Turning to `CCN(CC)CCNC(=O)COc1ccc(Cl)cc1`, the Potency result in assay [1] and in assay [2] was “inactive” in each case. Moreover, the Potency in assay [5] is 13.4 µM (active).

Regarding `C=CC1CO1` (stereo not drawn), the Potency entry in assay [1], in assay [2] and in assay [5] was “inactive” throughout.

As to `CN1CCN(c2c(F)cc3c(=O)c(C(=O)O)cn4c3c2SCC4)CC1`, the Potency result in assay [1] and in assay [4] was “inactive” each time.

In the case of `CC(C)C(=O)OCC(C)(C)C(O)C(C)C` (stereo not drawn), the Potency result in assay [1], in assay [2] and in assay [3] was “inactive” in each case.

On to `FC(F)(F)c1ccccc1`, for which the Potency result in assay [1], in assay [4], in assay [5] and in assay [3] was “inactive” in each case.

As to `O=C(O)c1cccc(Cl)c1Cl`, the Potency result in assay [1], in assay [2], in assay [5] and in assay [3] was “inactive” in each case.

For `CN1CCN(C2=Nc3ccccc3Oc3ccc(Cl)cc32)CC1`, the Potency is 8.71 µM (active) in assay [1] and 16.9 µM (active) in assay [5]. Also, the Potency result in assay [4] is “inactive”.

Take `CN(C)Cc1ccccc1`: the Potency result in assay [1], in assay [2], in assay [5] and in assay [3] was “inactive” in each case.

For `CC(=O)OC1C2(C)CCC(C2)C1(C)C` (stereo not drawn), the Potency entry in assay [1], in assay [2], in assay [5] and in assay [3] was “inactive” each time.

For `CO[C@@]1(NC(=O)CSCC#N)C(=O)N2C(C(=O)O)=C(CSc3nnnn3C)CS[C@@H]21`, in assay [1], the Potency result was “inactive”. The Potency in assay [4] was 24.5 µM (active).

Regarding `CCOC(=O)c1cc(=O)c2c(OCC(COc3cccc4oc(C(=O)OCC)cc(=O)c34)OC(=O)[C@@H](N)CCCCN)cccc2o1`, the Potency entry in assay [1] and in assay [5] was “inactive” throughout. In addition, the Potency in assay [2] is 15.5 µM (active).

In the case of `CC(C)C(=O)OC/C=C/c1ccccc1`, the values for the Potency in assay [1] and in assay [2] were 39.9 µM (active) and 35.6 µM (active), respectively. Moreover, the Potency result in assay [5] and in assay [3] was “inactive” in each case.

As to `CCCC1CCC(=O)O1` (stereo not drawn), the Potency entry in assay [1], in assay [2], in assay [5] and in assay [3] was “inactive” in each case.

For `CS(=O)(=O)c1ccc([C@@H](O)[C@@H](CF)NC(=O)C(Cl)Cl)cc1`, in assay [1], the Potency was 21.9 µM (active). The Potency entry in assay [4], in assay [5] and in assay [3] was “inactive” each time.

In the case of `Cn1cnc2c(F)c(Nc3ccc(Br)cc3Cl)c(C(=O)NOCCO)cc21`, the figures for the Potency in assay [1] and in assay [2] were 8.71 µM (active) and 13.8 µM (active), respectively. In addition, the Potency entry in assay [5] is “inactive”.

`CCOC(=O)C1CC(=O)C(=C(O)C2CC2)C(=O)C1` (stereo not drawn): the Potency in assay [1] is 71 µM (active). The Potency entry in assay [4] and in assay [5] was “inactive” throughout.

In the case of `Nc1ccc2ccccc2c1S(=O)(=O)O`, the Potency in assay [1] was 40.7 µM (active); in assay [4] it was 3.24 µM (active); in assay [3] it was 57.5 µM (active). In addition, in assay [5], the Potency result is “inactive”.

In the case of `O=Cc1ccc(F)c(Br)c1`, the Potency result in assay [1], in assay [5] and in assay [3] was “inactive” each time. Further, in assay [4], the Potency was 35.6 µM (active).

As for `CCCCCCCCc1ccc(S(=O)(=O)O)cc1`, the Potency entry in assay [1], in assay [4], in assay [5] and in assay [3] was “inactive” in each case.

As for `Cc1nnc(SCC2=C(C(=O)O)N3C(=O)[C@@H](NC(=O)Cn4cnnn4)[C@H]3SC2)s1`, the Potency result in assay [1], in assay [5] and in assay [3] was “inactive” in each case.

`CCc1cc2cc(OC)c(OC)cc2c(Cc2ccccc2)n1`: the Potency in assay [2] is 15.5 µM (active); in assay [4] it was 6.45 µM (active).

With `Clc1cccc(-c2cc(Cl)cc(Cl)c2)c1`, the Potency in assay [1] was 30.6 µM (active); in assay [4] it was 21.7 µM (active). The Potency entry in assay [3] was “inactive”.

Turning to `Nc1ccc(Oc2ccc(N)c(N)c2)cc1`, the Potency in assay [1] is 20 µM (active); in assay [4] it was 35.6 µM (active); in assay [3], 3.56 µM (active). The Potency result in assay [5] was “inactive”.

`CCC/C=C/CO`: the Potency result in assay [1], in assay [4], in assay [5] and in assay [3] was “inactive” in each case.

These data come from PubChem BioAssay (Tox21).
